aSyn UTR act: Activators via SNCA 5'UTR binding, MLPCN; alpha-synuclein 5'UTR reporter, activators screen; activity score, % (tested at 7.5 µM), hits read low; actives 7.1% (n = 300,000); AID 1814; in the data active = activity score below about -60%
Numbers stand for hits; 0 = inactive. Only a sample is shown.

SMILES | aSyn UTR act
Cc1cc(NCCCn2ccnc2)n2nc(C)c(-c3ccccc3)c2n1 | -139.5
CCCCNC(=O)N(C)c1nc2ccccc2s1 | -133.2
COc1ccc(N)cc1-n1c(C)ccc1C | -117.9
O=C(NC(=S)N1CCOCC1)c1cc2ccccc2o1 | -73.5
COc1ccc(NC(=S)N2CCC(c3ccccc3)C2)cc1 (stereo unspecified) | -169
O=C(COc1ccc(Br)cc1Cl)NC(=O)Nc1ccc2c(c1)OCCO2 | -72
O=C(Nc1nc2c(ccc3ccccc32)s1)c1ccco1 | -293.2
COC(=O)C1(Cc2cc(-c3ccccc3)no2)CCN(C(=O)OC(C)(C)C)CC1 | -82
Cc1ccc2nc3ccc(N4CCN(C)CC4)nn3c(=O)c2c1 | -136.9
Cc1ccccc1Nc1nc(-c2sc(NC(=O)c3cccc(Cl)c3)nc2C)cs1 | -145.5
COc1cc(/C=N/n2cnnc2)ccc1OCc1ccccc1 | -72.0
COc1ccc(-c2ccc(-c3nnn(CC(C)=O)n3)cc2)cc1 | -189
Brc1ccc(-c2nc(N/N=C/c3cccnc3)c3ccccc3n2)cc1 | -92
C/C(N)=C(/C#N)C(=O)COC(=O)c1cccc2ccccc12 | -62
Nc1cc(-c2nc3ncccc3o2)ccc1Cl | -273
O=C(NC1CCCC1)c1cc(-c2ccccc2O)on1 | -77.4
CNC(=S)Nc1cccc(C(=O)OC)c1 | -90.8
O=c1oc2ccccc2nc1/C=C(O)/C=C/c1ccc(F)cc1 | -87.6
CN(c1ccccc1)S(=O)(=O)c1cc(C(=O)OCC(N)=O)ccc1Cl | -85
Cc1ccc(Cn2c(O)c(N=NC(=S)Nc3ccccc3F)c3cc(S(=O)(=O)N4CCOCC4)ccc32)cc1 | 0
CSCC(=O)Nc1nc(-c2ccc3c(c2)OCCO3)cs1 | -116.9
COC(=O)c1ccc(/C=C/c2ccc3cccc(OC)c3n2)cc1 | -97
CC(C)c1c(O)cc(-c2ccncc2)n(-c2ccc(Cl)cc2)c1=O | 0
Cc1cccc(NC(=O)c2onc3c2CCCC3)n1 | 0
CCOC(=O)c1cn2ccc(C)cc2n1 | -107
SMILES | aSyn UTR act
COc1ccc(Br)c(C(=O)Nc2nc3ccccc3[nH]2)c1 | -87.1
O=C(CSc1nccn1-c1ccccc1)Nc1ccc2c(c1)OCO2 | -69
Cc1cc(C(=O)NC2CCCCCCC2)ccc1[N+](=O)[O-] | -141.0
Cn1cccc1C(=O)NNC(=O)COc1ccccc1F | -87.1
CC(=O)c1ccc(NC(=O)CSc2nccn2CCc2ccccc2)cc1 | -128.2
O=C(CCc1ccccc1)Nc1nc2c(F)cc(F)cc2s1 | -99
CCCOc1cccc(C(=O)Nc2ccc(Br)cc2F)c1 | -161
C=CCn1c(-c2ccc(OC)cc2)nc2ccccc21 | -73
COc1ccc(NC(=O)/C(Cl)=C(/Cl)S(=O)Cc2ccccc2)cn1 (stereo unspecified) | 0
N#Cc1c(NC(NC(=O)c2ccco2)C(=O)c2ccccc2)sc2c1CCCC2 (stereo unspecified) | -77
CCCCOc1cccc(C(=O)Nc2ccc(NC(=O)c3cccs3)cc2)c1 | 0
C=CCc1cccc(C=Nc2cccn3cc(-c4ccccc4)nc23)c1O | -88.5
CCN(C(=O)c1cccs1)c1nnc(-c2ccncc2)s1 | -76.1
Cc1nc2cc(NC(=O)N3CCCCC3)ccc2n1C | -71
COC(=O)c1ccc(COc2ccc(/C=N/Nc3cccc(C(=O)O)c3)cc2)cc1 | -84
Cc1ccc(C(=O)N2c3ccccc3CC2C)o1 (stereo unspecified) | -92
N#CC(C#N)=C(Nc1ccc(F)cc1)SCc1cccc(Br)c1 | 0
O=C(Nc1cccc(Cn2cccn2)c1)c1cc2c(s1)CCCC2 | -139
O=C(/C=C\Nc1ccc2c(c1)OCO2)c1ccccn1 | 0
CCOC(=O)c1sc(-c2ccccc2)cc1N | -116.3
Cc1cc2oc(=O)cc(COC(=O)c3n[nH]c4ccccc34)c2cc1C | -134
CCOc1c(OC(C)=O)ccc(/C=C/c2ccc3cccc(OC)c3n2)c1[N+](=O)[O-] | -76
O=C(Nc1ccc(F)cc1F)c1csc(-c2cccs2)n1 | -270.1
C/C(=N/NC(=O)c1ccoc1C)c1ccc(NC(=O)c2ccncc2)cc1 | -206
CCC(=O)NC(=S)Nc1ccc2oc(-c3ccc(OC)cc3)nc2c1 | -169
SMILES | aSyn UTR act
Cc1ccc(-c2nc3ccccc3s2)cc1S(=O)(=O)N1CCCC1 | -62.8
COc1ccc(C(=O)O/N=C(\N)c2ccccc2)cc1OC | -180
Cc1ccc(-c2nsc3c(N4CCC(C(N)=O)CC4)ncnc23)cc1 | -99.5
O=C(Nc1ccc(O)cc1)c1c(O)c2c([nH]c1=O)CCCC2 | -131
CCCS(=O)(=O)N1CCCC(C(=O)Nc2ccc3c(c2)CCC3)C1 (stereo unspecified) | -71
Cc1ccc(-c2ccc(S(=O)(=O)N3CC(C)OC(C)C3)cc2)cc1 (stereo unspecified) | -78.3
CC1(C)Cc2c(sc3nc(N/N=C/c4ccccc4)[nH]c(=O)c23)CO1 | -78
COc1ccc(-c2cc3c(=O)n(CC(=O)NCc4ccc(F)cc4)ncn3n2)cc1 | -75
Cn1c2c(c(=O)[nH]c1=O)C(c1ccc(O)cc1)C1=C(N2)c2ccccc2C1=O (stereo unspecified) | -67
Fc1cccc(Cn2ccc(-c3ccc4c(c3)OCO4)n2)c1 | -97
CCc1ccc2c(c1)[C@]1(C(=O)N2)[C@@H]2C(=O)N(Cc3ccccc3)C(=O)[C@@H]2[C@@H]2CCCN21 | -77.8
COc1ccc(NC(=O)Cc2ccccc2)cc1 | -101
O=C(Oc1cccc(/C=N/NC(=O)c2ccccn2)c1)c1ccc([N+](=O)[O-])cc1 | -100
COc1ccc(C(=O)Nc2cccc3ccccc23)cc1 | -137.7
CC(=O)c1cnc2cc(-c3ccc(C)cc3)nn2c1C | -242.6
COc1ccc(-c2cc3cc(OC)c(OC)cc3cn2)cc1OC | -140
Cc1ccc(SCC(=O)Nc2cccc(-c3nnc(-c4ccco4)o3)c2)cc1 | -144
CCC(C)c1ccc(NC(=O)C/C(C)=N/NC(=O)c2cnccn2)cc1 (stereo unspecified) | -63
C(=N\Nc1nc2ccccc2s1)/c1ccco1 | -80.1
O=C(Nc1ccncc1)c1cc2ccccc2cc1O | -79
CCc1sc(C(=O)Nc2cccnc2)cc1Br | -110.5
COc1cc(NC(C)=O)ccc1NC(=O)c1cc2ccccc2o1 | -82.9
Cc1ccc(OCCOc2ccc(Br)cc2)c([N+](=O)[O-])n1 | -182
C/C(=N\OC(=O)c1ccc(F)cc1)c1sc(-c2ccccc2)nc1C | -158
COc1cc(/C=C/C(=O)c2ccc(Cl)s2)cc(OC)c1O | -164
SMILES | aSyn UTR act
CC1(C)Oc2cc3oc(-c4cc(O)cc(O)c4)cc3cc2CC1O (stereo unspecified) | 0
Cc1cc([N+](=O)[O-])ccc1-c1ccc(C2Nc3ccccc3C(=O)N2O)o1 (stereo unspecified) | 0
CCOc1ccc(-c2cc(C(=O)N/N=C(\C)c3cccnc3)c3ccccc3n2)cc1 | -92
Cn1c(SCc2ccccc2)nnc1-c1c[nH]c2ccccc12 | -107
CC(C)c1ccc(-c2cc(C(=O)NN3CCN(C)CC3)c3ccccc3n2)cc1 | -117
CCN(CCn1cccn1)C(=O)CCc1nnc(C2(c3ccc(Cl)cc3)CCC2)o1 | -86
O=C(Nc1ccc(CN2CCOCC2)cc1)c1ccco1 | -68.8
CCc1ccc(C(=O)Cn2ccsc2=N)cc1 | -102
Cc1cc(C(=O)Nc2cccc(C(=O)O)c2)oc1C | 0
Cc1nc2ccccn2c1C(=O)N=Nc1c(O)[nH]c2ccccc12 | -103
CC1(C)Cc2c(c(N3CCOCC3)nc3sc4c(NCc5ccccc5)nnnc4c23)CS1 | 0
OCc1ccccc1OCCCOc1cccc2cccnc12 | -83
O=C(Nc1ccc(F)c(F)c1)NC1CCCCC1 | -86
COCc1cc(C)nc(SCC(=O)Nc2nc(C)cs2)c1C#N | 0
COc1cccc(C(=O)/C=C/Nc2cccc(O)c2)c1 | -87
O=C(Cc1cccs1)Nc1nc2c(s1)CCCC2 | -97.2
COc1ccc(C2=NOC(C(=O)NCc3ccc(F)cc3)C2)cc1OC (stereo unspecified) | 0
